Assay [1] addresses Aldehyde dehydrogenase, mitochondrial (Homo sapiens) (UniProt P05091). In words: qHTS for Inhibitors of the Aldehyde Dehydrogenase Family (ALDH2) Primary screen (AID 2061308).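 Note: plate controls were vehicle for no effect and reference inhibitor for full effect; nearly all actives have a fitted effect of over 55% in size.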 To be noted: ALDH2 enzyme inhibition qHTS, 1536-well; series mostly up to 56 µM. In general terms: Quantitative high-throughput screening tests each substance at several concentrations.
Assay [2] has as its target Retinaldehyde dehydrogenase 3 (Homo sapiens) (UniProt P47895). In words: qHTS for Inhibitors of the Aldehyde Dehydrogenase Family (ALDH1A3) Confirmatory screens (AID 2061311). For activity change, negative = inhibition: % is set by controls: 0 for no effect and ±100 for the full control effect. Note: nearly all actives have a fitted effect of over 60% in size. Note: potency is the fitted concentration of half-maximal effect. To be noted: ALDH inhibition qHTS; series mostly up to 46 µM.
For assay [3] the target is unchanged. The experiment in a line: qHTS for Inhibitors of the Aldehyde Dehydrogenase Family (ALDH1A3) Primary screen (AID 2061315).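 For activity change, negative = inhibition: plate controls were DMSO vehicle for no effect and reference inhibitor for full effect.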 Note: potency is the fitted concentration of half-maximal effect. Particulars: ALDH inhibition qHTS; series mostly up to 56 µM.
The target in assay [4] is Retinal dehydrogenase 2 (Homo sapiens) (UniProt O94788). The experiment in a line: qHTS for Inhibitors of the Aldehyde Dehydrogenase Family (ALDH1A2) Confirmation screens (AID 2061314). Note: nearly all actives have a fitted effect of over 65% in size. Note: potency is the fitted concentration of half-maximal effect. Particulars: ALDH1A2 enzyme inhibition qHTS confirmation; series mostly up to 45.9 µM.
Assay [5] concerns the target Aldehyde dehydrogenase 1A1 (Homo sapiens) (UniProt P00352). In words: qHTS for Inhibitors of the Aldehyde Dehydrogenase Family (ALDH1A1) Confirmatory screens (AID 2061316). For activity change, negative = inhibition: % is set by controls: 0 for no effect and ±100 for the full control effect. Note: nearly all actives have a fitted effect of over 65% in size. Note: potency is the fitted concentration of half-maximal effect. To be noted: ALDH inhibition qHTS; series mostly up to 47.3 µM.

For 35 compounds, Potency and activity change, negative = inhibition results are on record in PubChem BioAssay (NCATS).

Inconclusive results are not listed. Values without a mark were called inactive. Active and inactive are the calls of the source. Calls come from the whole dose curve; as a rule, active = well fitted curve in the direction sought with a large enough effect; inconclusive = small, poorly fitted or top-dose-only effect, or another doubt; inactive = no such curve, though single readings can be large; an effect the other way counts as inactive or inconclusive.

As for `NNc1ccc(NC(=O)c2cccs2)cn1`, the Potency result in assay [1] and in assay [3] was “inactive” each time. Moreover, in assay [2], the Potency was 11.3 µM (active).
Take `Nc1cccc(CNc2ccc(S(=O)(=O)Nc3nccs3)cc2)c1O`: the results for the activity change, negative = inhibition in assay [1] and in assay [3] were 2.56% [at 11.2 µM] and -14.8% [at 11.2 µM], respectively. Besides, the Potency was 10.1 µM (active) in assay [2] and 11.3 µM (active) in assay [5]. Further, the Potency result in assay [4] was “inactive”.
On to `CNC(=O)C1=C(C)NC(Nc2nc3ccccc3o2)=NC1c1[nH]ncc1Cl` (stereo not given), for which the Potency entry in assay [1], in assay [2] and in assay [3] was “inactive” each time.
Take `CCN(CC)C(=O)CC(c1ccc2c(c1)OCO2)c1c(O)cc(OC)cc1OC` (stereo not given): the Potency result in assay [1], in assay [2], in assay [4] and in assay [3] was “inactive” each time.
In the case of `CN(C)c1cnc2c(O)ccc(C(=O)O)c2c1`, the Potency entry in assay [1] and in assay [3] was “inactive” each time. Also, the Potency is 8.96 µM (active) in assay [2] and 5.04 µM (active) in assay [4].
`CN1CCN(c2ccc(NC(=O)c3cccs3)cn2)CC1`: the Potency entry in assay [1] and in assay [3] was “inactive” each time. Further, the Potency in assay [2] was 22.5 µM (active); in assay [4], 12.7 µM (active).
With `c1c[nH]c(C2CCN(c3ncc(-c4ccc5c(c4)OCCCO5)s3)CC2)n1`, the Potency result in assay [1] and in assay [3] was “inactive” in each case. The Potency in assay [2] was 5.04 µM (active); in assay [4], 4 µM (active); in assay [5], 1.79 µM (active).
Regarding `Cc1ccc(-c2ccc(=O)n(CC(=O)NCCc3ccccc3)n2)cc1`, the Potency result in assay [1] and in assay [3] was “inactive” each time. The Potency is 0.447 µM (active) in assay [2] and 11.2 µM (active) in assay [4].
With `Cc1occc1-c1ccc2ncnc(NCc3ncc[nH]3)c2c1`, the Potency result in assay [1] and in assay [3] was “inactive” each time. Also, the Potency in assay [2] was 4 µM (active).
Consider `COc1ccc(-c2ccc(=O)n(CC(=O)NCCc3ccccc3)n2)cc1`, for which the Potency result in assay [1], in assay [3] and in assay [5] was “inactive” in each case. In addition, the Potency is 1.58 µM (active) in assay [2] and 15.8 µM (active) in assay [4].
On to `CC(=O)Nc1sc2c(c1-c1ccc(N3CCN(C(C)=O)CC3)nc1)CCNC2`, for which the Potency result in assay [1] and in assay [3] was “inactive” in each case. Also, the Potency is 12.7 µM (active) in assay [2] and 7.98 µM (active) in assay [4].
Regarding `Cc1ccc(NS(=O)(=O)c2cc3c(cc2N2CCC2)NC(=O)CC3)cc1C`, the Potency result in assay [1], in assay [2] and in assay [3] was “inactive” in each case. In addition, the Potency in assay [4] was 22.5 µM (active); in assay [5], 11.3 µM (active).
Consider `COc1cc(O)ccc1OCCNCC(O)COc1cccc2[nH]c3ccccc3c12` (stereo not given), for which the Potency entry in assay [1] is “inactive”. Also, the Potency in assay [2] was 12.7 µM (active); in assay [3] it was 3.16 µM (active).
Take `CC(C)(C)OC(=O)N[C@@H](Cc1ccc(O[S+](=O)([O-])c2cccnc2)cc1)C(=O)N1CCN(c2ccccc2)CC1`: the Potency entry in assay [1] and in assay [3] was “inactive” throughout. Besides, the Potency is 28.3 µM (active) in assay [2] and 15.9 µM (active) in assay [4].
With `CNS(=O)(=O)c1ccc(Cc2c(-c3cccc(-c4ccccc4)c3)[nH]n(-c3nc(C(=O)O)cs3)c2=O)cc1`, the Potency entry in assay [1] and in assay [3] was “inactive” in each case. For the same compound, the Potency in assay [2] is 4 µM (active).
In the case of `CC(=O)N1CCN(c2ccc(NCc3ccccc3)cc2)CC1`, the Potency result in assay [1] is “inactive”. Moreover, the Potency in assay [2] was 12.7 µM (active); in assay [4], 11.3 µM (active); in assay [5], 10.1 µM (active).
Take `O=C1CCCC2=C1C1(CCC1)N=C(Nc1nc3ccccc3o1)N2`: the Potency result in assay [1], in assay [3] and in assay [5] was “inactive” each time. The Potency in assay [2] is 12.7 µM (active); in assay [4], 7.98 µM (active).
For the compound `CC(C)(C)OC(=O)N1CCN(c2ccc(NCc3occc3-c3ccc(C#N)cc3)cc2)CC1`, the Potency result in assay [1] is “inactive”. Besides, the values for the Potency in assay [2], in assay [4] and in assay [5] were 20.1 µM (active), 12.7 µM (active) and 11.3 µM (active), respectively.
Consider `Cc1ccc(S(=O)(=O)Nc2cccc3ccc[n+](C)c23)cc1`, for which the Potency result in assay [1] and in assay [3] was “inactive” each time. Moreover, the Potency in assay [2] was 10.1 µM (active); in assay [4], 25.2 µM (active).
Regarding `Cc1noc(C)c1S(=O)(=O)Nc1cnccc1C(=O)Nc1nc(-c2ccccc2)cs1`, the Potency entry in assay [1], in assay [2] and in assay [3] was “inactive” each time.
As to `CCC(=O)NC(c1ccco1)c1cc(Br)c2cccnc2c1O` (stereo not given), the Potency entry in assay [1] and in assay [3] was “inactive” each time. The Potency is 12.7 µM (active) in assay [2] and 11.3 µM (active) in assay [4].
For the compound `C/C=C/c1ccc2oc(-c3ccc(O)c(OC)c3)c(C)c2c1`, in assay [1], the Potency result was “inactive”. The Potency in assay [2] is 1.01 µM (active); in assay [4], 25.1 µM (active); in assay [5] it was 17.9 µM (active).
With `CC(=O)N1CCN(c2ccc(NCc3cccc(C)c3)cc2)CC1`, the Potency result in assay [1] was “inactive”. The Potency was 20.1 µM (active) in assay [2], 12.7 µM (active) in assay [4] and 12.7 µM (active) in assay [5].
For the compound `CC(=O)NC(c1cccs1)c1cc(Br)c2cccnc2c1O` (stereo not given), the Potency result in assay [1] and in assay [3] was “inactive” throughout. For the same compound, the Potency in assay [2] is 10.1 µM (active).
On to `C=CCNc1nnc(-c2cccc3ccccc23)o1`, for which the Potency result in assay [1] was “inactive”. Besides, the Potency was 10.1 µM (active) in assay [2], 8.96 µM (active) in assay [4] and 7.98 µM (active) in assay [5].
On to `CN(C)c1cccc(-c2cnc(N3CCC(C(N)=O)CC3)nc2)c1`, for which the Potency entry in assay [1] is “inactive”. Also, the Potency in assay [2] is 22.5 µM (active); in assay [4], 12.7 µM (active); in assay [5], 11.3 µM (active).
In the case of `NC(=O)C1CCN(c2ncc(-c3ccc4c(c3)OCCCO4)s2)CC1`, the Potency result in assay [1], in assay [2] and in assay [3] was “inactive” throughout. The Potency in assay [4] was 3.57 µM (active).
`Oc1ccc(CNc2cc(Cl)ccn2)c2cccnc12`: in assay [1], the Potency entry was “inactive”. The Potency in assay [2] was 3.57 µM (active); in assay [4], 12.7 µM (active); in assay [5], 8.96 µM (active).
Regarding `COc1ccc(C(=O)N(Cc2ccccc2)Cc2ccco2)c(O)c1`, the Potency entry in assay [1] and in assay [3] was “inactive” each time. The values for the Potency in assay [2] and in assay [4] were 14.2 µM (active) and 25.2 µM (active), respectively.
On to `Oc1cccc2cc(NCc3ccccc3F)cnc12`, for which the Potency result in assay [1] and in assay [3] was “inactive” each time. Further, the results for the Potency in assay [2] and in assay [4] were 7.12 µM (active) and 15.9 µM (active), respectively.
Regarding `N[C@@H]1CCN(c2cnc3c(O)ccc(C(=O)O)c3c2)C1`, the Potency entry in assay [1], in assay [3] and in assay [5] was “inactive” each time. The figures for the Potency in assay [2] and in assay [4] were 12.7 µM (active) and 25.2 µM (active), respectively.
Turning to `O=C(O)c1ccc(O)c2ncc(NC3CCNC3)cc12` (stereo not given), the Potency entry in assay [1], in assay [2], in assay [3] and in assay [5] was “inactive” in each case. In addition, in assay [4], the Potency is 3.57 µM (active).
As to `Cc1ccc(CNc2ccc(N3CCNCC3)cc2)cc1`, the Potency entry in assay [1] is “inactive”. For the same compound, the Potency was 14.2 µM (active) in assay [2], 10.1 µM (active) in assay [4] and 11.3 µM (active) in assay [5].
As to `Cc1ccnc(NC(=S)N[C@@H]2CCN(c3cccc(C(F)(F)F)c3)C2)c1`, the Potency result in assay [1], in assay [2] and in assay [3] was “inactive” in each case.
Take `N#CN1CCC(NS(=O)(=O)c2ccc(C(F)(F)F)cc2)CC1`: the Potency entry in assay [1], in assay [2], in assay [3] and in assay [5] was “inactive” each time. For the same compound, the Potency in assay [4] is 12.7 µM (active).
